Data on 14 molecules can be found in the supplement of paper PMC13380429.

The subject of the assay is Vero E6 infected with SARS-CoV-2. The assay can be described thus: morphology score (similarity to uninfected cells); higher = more like uninfected cells. As to conditions: 24 h.
As to `CCOc1cc(N)c(Cl)cc1C(=O)NCC1CN(Cc2ccc(F)cc2)CCO1` (centres undefined) [mosapride] (10 µM), the morphology score is 0.33.

`Cc1ccc(C(=O)c2ccc(CC(=O)O)n2C)cc1` [tolmetin] (10 µM) displayed a morphology score of 0.0813.

Molecule `O=c1[nH]c(=O)n([C@H]2C[C@H](O)[C@@H](CO)O2)cc1/C=C/Br` [brivudine] (10 µM) yielded a morphology score of 0.0102. In turn, `CN(C)Cc1ccc(-c2nc3cccc4c3n2CCNC4=O)cc1` (10 µM) came in with a morphology score of 0.092. With `CN1C2C=C(c3sccc3Br)CC1CC2` (centres undefined) (10 µM), the morphology score came to 0.427. Regarding `O=S(=O)(/N=C/c1c(O)ccc2ccccc12)c1cccs1` (10 µM), the morphology score was found to be 0.103.

`CSc1ccc(C(=O)N[C@@H]2CCCC[C@@H]2NC(=O)CNC(=O)c2cc(C(F)(F)F)ccc2NC(=O)NC(C)C)cc1` (10 µM): the morphology score was 0.07.

`CN(CCOc1ccc(-c2ccc3c(c2)OCO3)cc1C(C)(C)C)CC(=O)O` (10 µM) gave a morphology score of -0.0713. Turning to `C#CCN(C)Cc1ccccc1` [pargyline] (10 µM), the morphology score amounted to 0.0803.

Turning to `CC1(C)OC(=O)NC1=O` [dimethadione] (10 µM), the morphology score was -0.0571. Under `CCCC(=O)O[C@]1(C(=O)COC(C)=O)CC[C@H]2[C@@H]3C[C@H](F)C4=CC(=O)C=C[C@]4(C)[C@@]3(F)[C@@H](O)C[C@@]21C` [difluprednate] (10 µM) stands 0.215; under `O=C(O)c1cc(=O)c2ccccc2[nH]1` [kynurenic-acid] (10 µM), 0.122. The molecule `CCN1CCN(c2ccc(C(C)(C)NC(=O)c3cc4[nH]c5ccccc5c(=O)c4cc3F)cn2)CC1` (10 µM) yielded a morphology score of 0.572. As for `O=C1Nc2ccccc2C2(CCN(CCc3ccc(C(F)(F)F)cc3)CC2)O1` (10 µM), the figure is -0.158.
